Calls of active or inactive are those of the source.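 How the source made its calls, unless noted: active means NADPH fluorescence slope more negative than the mean of all samples by about 3 SD, 99.7% confidence; inactive means the rest.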
Assays:
[1] = inhibitors of TNFa-induced NFkB p65 translocation, primary screen, imaging, HUVEC, MLSMR starter and 10KST1 sets (AID 438;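 active means inhibition above 20% together with a positive visual image hit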;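 further: compound added about 3h40 before a 20 min TNFalpha stimulation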;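 on inhibition: signal is the nuclear over cytoplasmic p65 intensity ratio per well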); settings: HUVEC TNFa-induced p65 nuclear translocation; cell count: measured here: nuclei count (cytotoxicity indicator), at 2.08 µM; inhibition: at 2 µM, stronger effect = higher value, 0% TNFa-plus-vehicle, 100% no-TNFa wells
[2] = reduction of polyQ htt aggregates in cells – imaging, exon1htt(103Q)mCFP cells, high-content imaging, primary screen (AID 483;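 active means visual image review flags a hit and inhibition of aggregation exceeds 20%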;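 further: compound exposure lasted 3 days before fixation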;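 on nuclei count: percent of the per-plate median nuclei count of sample wells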); settings: exon1htt(103Q)mCFP cell line, aggregate imaging, at 2 µM; inhibition of aggregation: stronger effect = higher value; nuclei count: measured here: cell count, toxicity
[3] = endothelial E-selectin expression blockers – imaging, HUVEC, immunofluorescence, MLSMR starter and 10KST1 sets, primary screen (AID 487;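 active means visually confirmed hit in the image check and inhibition above 20%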;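 on inhibition: signal is fraction of cell area covered by stained E-selectin grains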;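 on nuclei count: 100% = median nuclei count of all wells on the same plate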); settings: HUVEC TNFalpha-induced E-selectin immunofluorescence imaging, at 2 µM; inhibition: stronger effect = higher value; nuclei count: measured here: cell number, toxicity
[4] = molecular target: Voltage-gated potassium channel subunit beta-2 (Rattus norvegicus) (UniProt P62483); experiment: inhibitors of rat Kvbeta2 reductase activity – biochemical, NADPH fluorescence, primary screen (AID 622;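 active means fluorescence slope higher than the sample average by over 3 SD, cut at about -0.22 in these data, passing the limit was not always enough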;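 further: slope of raw intensity against log time taken from 70 to 1610 s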); settings: recombinant KvBeta, 4-cyanobenzaldehyde reduction, at 10 µM, stronger effect = higher value
[5] = molecular target: Voltage-gated potassium channel subunit beta-2 (Rattus norvegicus) (UniProt P62483); experiment: enhancers of rat Kvbeta2 NADPH turnover – biochemical, NADPH fluorescence, primary screen (AID 623); settings: Recombinant KvBeta, NADPH fluorescence decrease slope, 10 min; at 10 µM; stronger effect = lower value;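 further: fluorescence intensity change per second fitted from 20 to 320 s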
[6] = molecular target: Alpha-2C adrenergic receptor (Homo sapiens) (UniProt P18825); experiment: compounds altering alpha2C-coupled GIRK flux – cell-based, HEK293 alpha2C/GIRK1/2, thallium flux, primary screen (AID 624;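 active means fluorescence slope after compound addition differing from the mean of all screened samples at 99.7% confidence, in either direction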;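 further: slope of fluorescence ratio to pre-addition baseline per second over 15 to 24 s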); settings: thallium flux BTC fluorescence, at 10 µM, actives lie on both sides
[7] = blockers of RIG-like receptor reporter activation – cell-based, Sendai virus stimulus, luciferase, 10K MLSCN set, TLR/RLR signaling modifier project, primary screen (AID 602276;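 active means inhibition at or above 50% at 10 µM; inactive means inhibition below 50%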;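 further: firefly luciferase from ISG56 promoter only with Renilla not read in this screen; 0% = Sendai virus plus DMSO and 100% = medium plus DMSO without virus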); settings: HEK293 RL24 IRF3 luciferase reporter, at 10 µM, stronger effect = higher value
[8] = TLR3 IRF3 reporter activation blockers – cell-based, poly I:C stimulus, luciferase, 10K MLSCN set, primary screen (AID 602277;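 active means inhibition of the reporter signal at or above 50%; inactive means inhibition below 50%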); settings: HEK293-TLR3 RL24 IRF3 luciferase reporter, at 10 µM, stronger effect = higher value

Sequence of Voltage-gated potassium channel subunit beta-2 (Rattus norvegicus) (P62483 whole entry, looked up): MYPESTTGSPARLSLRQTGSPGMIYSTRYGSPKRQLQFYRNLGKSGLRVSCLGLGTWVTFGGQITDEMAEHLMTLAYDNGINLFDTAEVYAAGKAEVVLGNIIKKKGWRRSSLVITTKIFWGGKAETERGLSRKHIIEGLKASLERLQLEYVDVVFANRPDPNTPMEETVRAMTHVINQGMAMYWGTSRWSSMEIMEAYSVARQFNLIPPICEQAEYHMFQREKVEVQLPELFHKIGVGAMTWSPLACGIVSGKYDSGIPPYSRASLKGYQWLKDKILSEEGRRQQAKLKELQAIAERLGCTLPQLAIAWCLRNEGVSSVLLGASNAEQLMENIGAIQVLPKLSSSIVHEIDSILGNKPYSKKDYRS
Sequence of Alpha-2C adrenergic receptor (Homo sapiens) (P18825 whole entry, looked up): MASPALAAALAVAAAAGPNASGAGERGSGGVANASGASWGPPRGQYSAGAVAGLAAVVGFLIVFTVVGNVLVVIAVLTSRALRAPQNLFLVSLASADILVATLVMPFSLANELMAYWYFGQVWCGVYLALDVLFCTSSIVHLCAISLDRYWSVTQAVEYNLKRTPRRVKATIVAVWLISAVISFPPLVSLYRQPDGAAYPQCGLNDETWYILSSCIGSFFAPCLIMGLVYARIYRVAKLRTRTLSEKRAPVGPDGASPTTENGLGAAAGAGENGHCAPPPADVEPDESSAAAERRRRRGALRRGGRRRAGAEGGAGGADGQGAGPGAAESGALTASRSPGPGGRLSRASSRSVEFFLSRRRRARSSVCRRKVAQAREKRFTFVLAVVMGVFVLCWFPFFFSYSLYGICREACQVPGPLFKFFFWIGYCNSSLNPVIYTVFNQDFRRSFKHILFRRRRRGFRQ

SMILES | cell count [1] | inhibition [1] | inhibition of aggregation [2] | nuclei count [2] | inhibition [3] | nuclei count [3] | fluorescence slope [4] | NADPH fluorescence slope [5] | slope [6] | inhibition [7] | inhibition [8]
CC(C)C(NC(=O)OCc1ccccc1)C(=O)OCC(=O)NCc1ccco1 (centres undefined) | 511 | -2.9% (inactive) | -14.8% (inactive) | 114% | 7.4% (inactive) | 119% | -0.366 (inactive) | 2.2e-05 (inactive) | 0.00253 (inactive) | 0.314% (inactive) | 5.27% (inactive)
CCC1C(=O)N=C(SCC(=O)Nc2cccc3ccccc23)NC1=O (centres undefined) | 393 | -4% (inactive) | 3.1% (inactive) | 101% | -41.3% (inactive) | 119% | -0.564 (inactive) | -4.5e-05 (inactive) | 0.00593 (inactive) | -15.6% (inactive) | 0.719% (inactive)
Cc1onc(-c2ccccc2Cl)c1C(=O)NCCn1c(C)cc2ccccc21 | 677 | 9% (inactive) | 7.9% (inactive) | 79.4% | -37.1% (inactive) | 124% | -0.419 (inactive) | -1.5e-05 (inactive) | 0.00456 (inactive) | 15.6% (inactive) | 36.3% (inactive)
O=S(=O)(Nc1ccc2c(c1)OCO2)c1ccc(Br)s1 | 285 | -5.5% (inactive) | 14.8% (inactive) | 92.9% | 8.4% (inactive) | 95.6% | -0.31 (inactive) | 1.5e-05 (inactive) | 0.00308 (inactive) | 0.155% (inactive) | -19.3% (inactive)
Cc1cc2ccccc2c(=O)n1CC(=O)N(C)c1ccc(F)cc1 | 629 | -4.7% (inactive) | -4.1% (inactive) | 98% | -74.2% (inactive) | 103% | -0.353 (inactive) | -5.6e-05 (inactive) | 0.00579 (inactive) | 2.03% (inactive) | 9.91% (inactive)
CCOC(=O)C1CCN(Cc2ccc(F)c(Br)c2)CC1 | 313 | 3.4% (inactive) | -23.7% (inactive) | 110% | -156% (inactive) | 140% | -0.414 (inactive) | 2e-06 (inactive) | 0.00431 (inactive) | 9.36% (inactive) | 20.4% (inactive)
CC(=O)N1CCC(N(C(=O)Nc2ccc(C)c(C)c2)C2CCCC2)CC1 | 644 | -3.1% (inactive) | -11.9% (inactive) | 52.8% | -61.6% (inactive) | 106% | -0.258 (inactive) | -1.2e-06 (inactive) | 0.0055 (inactive) | 11.1% (inactive) | 15% (inactive)
COc1ccc(C2=NOC(C(=O)Nc3cc(Br)ccc3O)C2)cc1OC (centres undefined) | 672 | -12.2% (inactive) | -2.8% (inactive) | 102% | -73.1% (inactive) | 106% | -0.459 (inactive) | -3.2e-05 (inactive) | 0.00665 (inactive) | 9.82% (inactive) | 34.8% (inactive)
O=C(NCCc1c[nH]c2ccccc12)c1cnc2n(c1=O)CCS2 | 532 | 6.3% (inactive) | -8.9% (inactive) | 103% | -35.9% (inactive) | 90.6% | -0.547 (inactive) | -2.5e-05 (inactive) | 0.00796 (inactive) | -48.8% (inactive) | -79.3% (inactive)
COc1ccc(C2=NOC(C(=O)NC3CCCCC3)C2)cc1OC (centres undefined) | 832 | -14.3% (inactive) | 1.9% (inactive) | 104% | -84.9% (inactive) | 96.1% | -0.547 (inactive) | -4.1e-05 (inactive) | 0.00464 (inactive) | 14.9% (inactive) | 20.1% (inactive)
COc1cc(Br)cc(CN2CCN(C/C=C/c3ccccc3)CC2)c1O | 273 | 5.8% (inactive) | -5% (inactive) | 98.5% | 3% (inactive) | 108% | -0.606 (inactive) | -8.8e-06 (inactive) | 0.00359 (inactive) | -0.336% (inactive) | -8.7% (inactive)
COC(=O)N1CC(c2ccccc2)CC1=O (centres undefined) | 639 | -0.6% (inactive) | -22.4% (inactive) | 119% | -61.9% (inactive) | 73% | -0.47 (inactive) | -0.000268 (inactive) | 0.00505 (inactive) | 7.79% (inactive) | 16.7% (inactive)
Cc1ccc(S(=O)(=O)NCC(=O)N(CC(=O)NC2CCCCC2)Cc2ccco2)cc1 | 294 | 8.1% (inactive) | 12.7% (inactive) | 97.1% | -54.4% (inactive) | 110% | -0.431 (inactive) | -4.7e-05 (inactive) | 0.00754 (inactive) | 8.19% (inactive) | 20% (inactive)
COc1cccc(Oc2cn[nH]c2-c2ccc(O)cc2O)c1 | 361 | 10.2% (inactive) | -13.9% (inactive) | 103% | -104% (inactive) | 101% | -0.453 (inactive) | 4.8e-05 (inactive) | 0.0038 (inactive) | -4.4% (inactive) | 12.8% (inactive)

Source: PubChem BioAssay
